ERK AVP block: qHTS Assay for Inhibitors of the ERK Signaling Pathway using a Homogeneous Screening Assay | HEK293-V1b, vasopressin-stimulated pERK AlphaScreen | Potency, µM (highest dose often 57.5 µM), without a hit: at the highest dose activity, negative = inhibition, hits mostly inhibitors | 72,000 compounds, 0.99% hits; further: on the % scale 0 is the no-effect control and ±100 the full control effect; nearly all actives have a fitted effect of over 55% in size
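HEK293 cells stably expressing V1b receptor, preincubated 30 min at 37 °C with compound, then stimulated 5 min with 25 nM vasopressin. Phospho-ERK by AlphaScreen SureFire after 5 h RT; normalized to DMSO and vasopressin; AC50 by Hill fit.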
PK Bst: Pyruvate Kinase | purified pyruvate kinase, luminescence ATP production; ribose 5-phosphate activator present at AC10 | Potency, µM | 51,000 compounds, 1.2% hits | AID 361, 2006; in the data active means potency below about 11 µM; inconclusive means mostly about 12 µM to 25 µM;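 the screen sought inhibitors and activators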;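 further: scaled between full activation by ribose 5 phosphate and full inhibition by luteolin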
GBA mod: Glucocerebrosidase | AID 360, 2006 | purified enzyme, resorufin glucoside fluorescence (screen aimed at inhibitors), 20 min | Potency, µM | Lysosomal acid glucosylceramidase (Homo sapiens), P04062 | 48,000 compounds, 1.1% hits; in the data active means potency below about 15 µM; inconclusive means mostly about 16 µM to 33 µM;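 further: the screen sought inhibitors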
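Compounds titrated against 0.2 nM normal enzyme, 30 uM resorufin beta-D-glucopyranoside substrate, citrate/phosphate buffer with taurocholate and tween-20, pH 5.9. Reaction ran 20 min at room temperature; fluorescence (Ex 548/Em 600) gave AC50.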
FLuc inh: qHTS Assay for Inhibitors of Firefly Luciferase. Luciferin 4-monooxygenase (Photinus pyralis), P08659. purified firefly luciferase, luminescence, 8 min. Potency, µM (highest dose often 57.1 µM), for inactives: at the top dose activity change, negative = inhibition, usual class: inhibitors. 72,000 compounds, 2.2% hits; further: on the % scale 0 is the no-effect control and ±100 the full control effect; nearly all actives have a fitted effect of over 40% in size
Target sequence (P08659 whole entry, looked up): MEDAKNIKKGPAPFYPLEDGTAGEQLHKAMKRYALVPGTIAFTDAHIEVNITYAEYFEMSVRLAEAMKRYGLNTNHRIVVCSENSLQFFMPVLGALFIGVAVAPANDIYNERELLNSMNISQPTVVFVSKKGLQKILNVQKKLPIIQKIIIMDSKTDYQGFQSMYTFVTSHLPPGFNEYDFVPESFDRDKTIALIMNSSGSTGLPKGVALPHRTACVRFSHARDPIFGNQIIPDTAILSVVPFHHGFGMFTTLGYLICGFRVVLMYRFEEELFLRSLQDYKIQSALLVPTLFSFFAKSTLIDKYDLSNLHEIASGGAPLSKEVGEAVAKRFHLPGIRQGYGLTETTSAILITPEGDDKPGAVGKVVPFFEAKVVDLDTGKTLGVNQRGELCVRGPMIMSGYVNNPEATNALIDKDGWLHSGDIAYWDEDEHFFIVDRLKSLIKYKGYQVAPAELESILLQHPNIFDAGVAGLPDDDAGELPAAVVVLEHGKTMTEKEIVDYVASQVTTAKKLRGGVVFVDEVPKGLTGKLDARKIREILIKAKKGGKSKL
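Firefly luciferase (PKLight detection mix) with 10 uM ATP in pH 7.2 imidazole buffer (KCl, MgCl2, Tween 20, BSA). Compounds tested across a concentration series (qHTS). Luminescence read after 8 min at ambient temperature.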
An asterisk follows results filed as active; i = inactive; ? = inconclusive; . = no result shown; [ ] = remark or other dose. Most compounds without a hit are left out; they make up all but 3.9% or so of the library. Unless noted, the call rests on the fitted dose curve; in most records, active means well fitted curve in the direction sought with a large enough effect; inconclusive means small, poorly fitted or top-dose-only effect, or another doubt; inactive means no such curve, though single readings can be large; an effect the other way counts as inactive or inconclusive. Potency means the concentration at half of the fitted maximal effect.

SMILES | ERK AVP block | PK Bst | GBA mod | FLuc inh
Cc1nc2sccn2c1-c1nc(-c2cc3ccccc3o2)cs1 | -18.3% | ? | . | -13.8%
CCOC(=O)C1CCN(c2nc(-c3ccccc3)nc3c2oc2ccccc23)CC1 | 5.0% | i | 7.39* | 1.0%
CCCC(=O)N1CCN(c2ccc(NC(=O)c3cc4ccccc4o3)cc2)CC1 | -8.8% | >57 | >76.9 | -2.1%
COc1ccc(-c2csc(NCc3ccco3)n2)cc1 | ? | 4.65* | >76.9 | 5.01µM*
C1CNCCNCCCNCCNC1 | . | >25.6 | . | 0.7%[25.5 µM]
COC(=O)NC(CC(C)=O)c1cccc(C(F)(F)F)c1 (centres undefined) | 17.0%[11.5 µM] | . | . | .
CC(=O)Nc1cccc(-c2nc3ccc(NC(C)=O)cc3[nH]2)c1 | 1.5% | i | >76.9 | 15.8µM*
Cc1c(N=CC=Nc2c(C)n(C)n(-c3ccccc3)c2=O)c(=O)n(-c2ccccc2)n1C | -11.3% | . | . | 2.7%
COC(=O)c1[nH]c2ccc(C)cc2c1NC(=O)CN1CCCc2ccccc21 | -10.0% | 9.14* | >76.9 | 1.1%
O=C(c1ccncc1)N1CCC2(CCCN(c3ccc(-c4ccccc4)cc3)C2)CC1 | -26.1% | . | . | -0.2%[11.4 µM]
CCOC(=O)c1c(C)nc2c3ccccc3ccn12 | ? | 6.85* | >76.9 | 10µM*
Cc1ccccc1-c1ccc(C=Nc2c(C)n(C)n(-c3ccccc3)c2=O)o1 | -5.8% | i | >76.9 | 15.8µM*
Cc1nc(N2CCC(C)CC2)c2oc3ccccc3c2n1 | -11.5% | . | >76.9 | 2.3%
COc1cccc(NC(=O)/C=C\c2ccc(Cl)cc2)c1 | 31.6µM* | . | . | 0.2%
CC1CCCCC1NC(=O)C1CCN(S(=O)(=O)N2CCC3(CC2)OCCO3)CC1 (centres undefined) | -7.6% | >57 | >76.9 | 2.3%
Cc1c(N=c2c(=O)c3ccccc3c2=O)c(=O)n(-c2ccccc2)n1C | 20µM* | . | . | -27.9%
Cc1ccc2nc(Nc3ncc4c(n3)CCCC4=O)nc(C)c2c1 | -23.2% | >57 | >76.9 | 4.0%
C/C=C/c1ccc(OCCCCN2C(=O)NC(C)(C)C2=O)c(OC)c1 | 20µM* | >57 | >76.9 | -3.3%
CCCOc1ccc(-c2nc(C#N)c(N3CCN(CC)CC3)o2)cc1 | -24.2% | 5.78* | ? | -2.3%
O=C(CN1CCCCCC1)OCCN=C1NS(=O)(=O)c2ccccc21 | -18.9% | >57 | >76.9 | -0.8%
COCC(=O)N1CCC2(CC1)CN(c1ccccn1)C2 | 1.2% | . | . | -0.3%[11.4 µM]
N#Cc1cccc(-c2nccc(NCc3cccnc3)n2)c1 | 15.8µM* | . | . | 0.1%[2.29 µM]
CCC[C@@H]1O[C@@H]2C[C@@H]3[C@@H]4CCC5=CC(=O)C=C[C@@]5(C)[C@H]4[C@H](O)C[C@@]3(C)[C@@]2(C(=O)CO)O1 | . | . | . | -4.1%
Brc1ccc2[nH]c3nc(SCCN4CCOCC4)nnc3c2c1 | -11.3% | >57 | 9.59* | -1.8%
O=C(Nc1ccc2nc(-c3ccco3)[nH]c2c1)c1ccco1 | ? | 10.3* | >76.9 | 12.6µM*
SMILES | ERK AVP block | PK Bst | GBA mod | FLuc inh
CC1CCCC(NC(=O)C2CCN(S(=O)(=O)N3CCC4(CC3)OCCO4)CC2)C1C (centres undefined) | 10.8% | >57 | 14* | -0.2%
CCn1c(=N)n(CCOc2ccc(OC)cc2)c2ccccc21 | -2.4% | >57 | 6.9* | 2.8%
CCSc1sccc1C1C(C#N)=C(N)N(c2cccnc2)C2=C1C(=O)CCC2 (centres undefined) | 31.6µM* | >57 | >76.9 | -1.6%
N#CCCn1c(=O)c(-c2ccc(Cl)cc2)nc2cnc(Nc3ccccc3)nc21 | -21.2% | . | . | 1.1%[11.4 µM]
Cn1c(CCCOc2ccc(Cl)cc2Cl)nnc1SCC(=O)Nc1nccs1 | 31.6µM* | >57 | >76.9 | 0.5%
N#CC1=C(N)N(c2ccccc2)C2=C(C(=O)CCC2)C1c1ccsc1 (centres undefined) | ? | >57 | 14.9* | -1.2%
CCOc1cccc(-c2nc3cc(C)ccc3o2)c1 | 71.7% | . | . | 7.94µM*
O=C(COC(=O)c1ccccn1)Nc1nccs1 | -4.8% | >57 | >76.9 | -9.6%
CC[C@@H]1OC(=O)[C@@H](C)[C@H](O[C@H]2C[C@@](C)(OC)[C@@H](O)[C@H](C)O2)C(C)[C@H](O[C@H]2O[C@@H](C)C[C@@H](N(C)C)[C@@H]2O)[C@@](C)(O)C[C@H](C)C(=O)[C@@H](C)[C@H](O)[C@@]1(C)O (some centres undefined) | 0.2% | . | . | .
CCCC(=O)Nc1ccc(-c2nc3cc(C)ccc3o2)cc1 | -9.5% | 5.34* | >76.9 | 3.98µM*
CN(C)c1ccc(C2N(c3cccc(Cl)c3)C(=O)C3CCCN32)cc1 (centres undefined) | -6.0% | . | . | 3.1%
CCN(CC)S(=O)(=O)c1cc(C(=O)Nc2nncs2)c(Cl)cc1Cl | 31.6µM* | >57 | >76.9 | 2.0%
O=C(O)C/C(=C\c1ccccc1)C(=O)O | 1.8%[11.5 µM] | . | . | 1.7%[11.4 µM]

Screening data (PubChem)
